Source: PubChem BioAssay (National Center for Advancing Translational Sciences (NCATS))
Many of the other results were omitted from the sample, so hits are more common in it than they were.
DT40 TDP1 CPT: qHTS for Inhibitors of human tyrosyl-DNA phosphodiesterase 1 (TDP1): qHTS in cells in presence of CPT; chicken DT40 Tdp1-/-;hTDP1 cells + 20 nM CPT, ATP luminescence, 48 h; Potency, µM (top dose mostly 46.2 µM), for inactives: at the highest dose activity change, negative = growth inhibition, most hits filed as inhibitors; hit rate 12% among 420,000; AID 686979, 2013; note: potency is the fitted concentration of half-maximal effect; nearly all actives have a fitted effect of over 55% in size
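Cell growth measured by CellTiter-Glo luminescence after a minimum 48 h, 37 C compound exposure with 20 nM CPT in Tdp1-knockout DT40 cells stably expressing hTDP1, seeded 400/well; qHTS titration format.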
HT1080NT lethal: qHTS for induction of synthetic lethality in tumor cells producing 2HG: qHTS for the HT-1080-NT fibrosarcoma cell line. HT-1080-NT fibrosarcoma viability, CellTiter-Glo ATP luminescence, 48 h. Potency, µM (titrated, usually from 46.1 µM), inactives show top-dose activity, negative = less viability, hits mostly cytotoxic. hit rate 1.6% among 360,000;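 note: NT is the 2HG producing partner of a matched IDH1 knockdown line; potency is the fitted concentration of half-maximal effect; 0% = DMSO-treated cells and -100% = media-only wells without cells; nearly all actives have a fitted effect of over 55% in size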
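A 48-hour cytotoxicity screen used HT-1080-NT cells plated 2 hours before compound delivery. ATP-based CellTiter-Glo luminescence measured viability, normalized to DMSO and no-cell controls.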
IL1B secr inh: qHTS for Inhibitors of Inflammasome Signaling: IL-1-beta AlphaLISA Primary Screen. THP-1 LPS/ATP IL-1B secretion, AlphaLISA, 16 h; hits give low values. activity change, % at 57.5 µM. hit rate 4.7% among 360,000. AID 743279, 2014; in the data active = activity change below about -50%; inconclusive = mostly about -30% to -49%
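THP-1 cells pretreated 1 hr with compounds (up to 57.5 uM final), then stimulated with LPS (250 ng/mL final) plus ATP (1.25 mM final); secreted IL-1B measured by AlphaLISA after 16 hr, decreased signal indicating inhibition.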
HT1080 IDH1KD tx: qHTS for induction of synthetic lethality in tumor cells producing 2HG: qHTS for the HT-1080-IDH1KD cell line. HT-1080 IDH1 knockdown viability, ATP luminescence, 48 h. Potency, µM (highest dose often 46.1 µM), inactives show at the top dose activity, negative = toxicity, actives largely listed as cytotoxic. hit rate 2% among 360,000;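 note: potency is the fitted concentration of half-maximal effect; 0% = DMSO wells and -100% = cell-free medium wells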
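Knockdown cells (IDH1KD HT-1080) received compounds 2 h after plating at 750 cells/well and were kept 48 h at 37 °C in 5% FBS RPMI. A CellTiter-Glo luminescence read gave % activity for curve fitting.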
ALOX12 inh: Primary qHTS assay for inhibitors of human arachidonate 12S-lipoxygenase (ALOX12): Round 2; Polyunsaturated fatty acid lipoxygenase ALOX12 (Homo sapiens), P18054; purified 12hLO, xylenol orange hydroperoxide absorbance; Potency, µM (titrated, usually from 108 µM), inactives show at the highest dose activity change, negative = inhibition, most hits filed as inhibitors; hit rate 1.1% among 580,000; note: potency is the fitted concentration of half-maximal effect
Target sequence (P18054 whole entry, looked up): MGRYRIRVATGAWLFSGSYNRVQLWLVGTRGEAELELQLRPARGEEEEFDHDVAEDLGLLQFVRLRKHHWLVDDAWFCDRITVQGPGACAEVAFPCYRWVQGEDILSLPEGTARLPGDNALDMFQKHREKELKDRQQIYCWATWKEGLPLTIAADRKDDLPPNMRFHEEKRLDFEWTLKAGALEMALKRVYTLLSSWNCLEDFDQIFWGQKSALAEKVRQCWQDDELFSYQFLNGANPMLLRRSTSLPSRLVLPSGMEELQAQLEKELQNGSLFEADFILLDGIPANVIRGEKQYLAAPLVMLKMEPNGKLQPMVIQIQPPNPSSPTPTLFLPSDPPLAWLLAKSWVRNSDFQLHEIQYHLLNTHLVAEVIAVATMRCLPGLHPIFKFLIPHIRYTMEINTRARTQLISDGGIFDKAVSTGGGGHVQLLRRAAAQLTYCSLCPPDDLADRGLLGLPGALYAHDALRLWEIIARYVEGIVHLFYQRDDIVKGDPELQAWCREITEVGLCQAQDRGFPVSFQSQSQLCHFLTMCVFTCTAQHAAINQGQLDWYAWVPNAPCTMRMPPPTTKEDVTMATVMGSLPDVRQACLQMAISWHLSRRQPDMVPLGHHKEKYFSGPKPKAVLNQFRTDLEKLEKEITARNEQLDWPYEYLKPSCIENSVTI
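Purified human 12hLO (150 nM final) in 25 mM Hepes, 0.01% Triton X-100, pH 7.0 was preincubated 15 min at room temperature with compound. Then 40 uM arachidonic acid was added, 30 min. Hydroperoxide was read by Fe-XO absorbance ratio 573/405 nm.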
DT40 TDP1 no CPT: qHTS for Inhibitors of human tyrosyl-DNA phosphodiesterase 1 (TDP1): qHTS in cells in absence of CPT. Potency, µM (doses to about 46.2 µM), for inactives: at the highest dose activity change, negative = growth inhibition, actives largely listed as inhibitors. hit rate 15% among 420,000. DT40 Tdp1-/- hTDP1 cells, no CPT, ATP luminescence, 48 h. AID 686978, 2013; note: potency is the fitted concentration of half-maximal effect; nearly all actives have a fitted effect of over 55% in size
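Cells were dispensed at 400 per well, compounds added by pin tool, plates incubated ≥48 hr at 37 °C, then CellTiter-Glo added for 30 min at room temperature before luminescence reading. Line: DT40 Tdp1-/- complemented with hTDP1; camptothecin omitted.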
Numbers without * were called inactive; ? = inconclusive; . = not tested or not shown; [ ] = remark or other dose. Unless noted, calls come from the whole dose curve; as a rule, active = well fitted curve in the direction sought with a large enough effect; inconclusive = small, poorly fitted or top-dose-only effect, or another doubt; inactive = no such curve, though single readings can be large; an effect the other way counts as inactive or inconclusive. Unless noted, % is set by controls: 0 for no effect and ±100 for the full control effect.

SMILES	DT40 TDP1 CPT	HT1080NT lethal	IL1B secr inh	HT1080 IDH1KD tx	ALOX12 inh	DT40 TDP1 no CPT
Cc1ccc(CN2C[C@H]3CN(C(=O)C4CCOCC4)CCN3C2=O)cc1	.	.	.	.	8%[176 µM]	.
O=C(CN1CCCN(S(=O)(=O)c2ccc(Br)cc2)CC1)Nc1cccc(C(F)(F)F)c1	21µM*	.	.	.	?	12µM*
CC1CCCCN1C(=O)CSc1nnc(-c2cccc(Cl)c2)o1 (stereo unspecified)	16µM*	.	.	.	-5%	?
CC(C)NC(=O)Cn1c(CO)cnc1SCc1ccccc1Cl	.	.	.	.	4%	.
O=C(NC(=S)NNC(=O)c1ccccc1O)c1ccc(F)cc1	?	?	51	?	?	?
O=C(c1ccc(Br)cc1)c1cc([N+](=O)[O-])ccc1N1CCOCC1	0.82µM*	5.2µM*	39	5.8µM*	-24%	1.5µM*
O=C(Nc1ccncc1)C1CCN(S(=O)(=O)c2c(Cl)cccc2Cl)CC1	?	-1%	21	1%	13%	18µM*
COc1ccc(-c2nnn(CC(=O)N(CC(=O)NC3CCCC3)c3ccccc3)n2)cc1OC	?	2%	-2	8%	17%	15µM*
CCCCc1nc2ccccc2c(NC(=O)CNC(C)(C)C)c1CCC	?	-15%	30	-18%	?	?
O=C(C1CC(=O)N(c2ccc3c(c2)OCCO3)C1)N1CCN(c2ccccc2)CC1 (stereo unspecified)	-27%	16%	-16	15%	1%	-28%
Cn1c(=O)c(-c2cccc(C#N)c2)nc2cnc(Oc3ccccc3)nc21	7%	.	.	.	-7%	24%
COc1ccc(NC(=O)C2CCCN(S(=O)(=O)c3cn(C)cn3)C2)cc1Cl (stereo unspecified)	-28%	.	.	.	-26%	-25%
COc1ccc(C(=O)Nc2cc([N+](=O)[O-])ccc2N2CCN(C)CC2)cc1	11µM*	2%	-1	-17%	5%	?
CCc1ccc(N2CC(c3ncon3)CC2=O)cc1 (stereo unspecified)	.	.	.	.	12%	.
CC(C)NS(=O)(=O)c1ccc(Cl)c(C(=O)NCc2ccc(-c3nc4ccccc4s3)o2)c1	.	.	.	.	16µM*	.
CCOc1ccc2[nH]cc(C(=O)NCCCN3CCOCC3)c(=O)c2c1	19%	2%	17	3%	10%	-12%
COc1ccc(C(=O)N2CCN(Cc3ccccn3)CC2)cc1	4%	1%	-14	5%	?	18%
Cc1ccc(CNC(=S)Nc2cccc(Cl)c2Cl)cc1	.	.	.	.	11%	.
O=C(C1CCN(C(=O)N2CC3CC(C2)[C@H]2CCCC(=O)N2C3)CC1)N1CCN(C2CCCCC2)CC1 (stereo partly specified)	.	.	.	.	47%	.
COC(=O)c1sc(N)c(C(=O)OC)c1COC(=O)c1c(C)noc1C	3.7µM*	7.1µM*	31	6.3µM*	0%	5.2µM*
CCOCCSc1nc2c(c(=O)n(C)c(=O)n2C)n1Cc1ccccc1Cl	.	.	.	.	11%	.
O=C(CSc1ccc(C(F)(F)F)cn1)Nc1ccccc1	3%	17%	-9	10%	-10%	-2%
Nc1[nH]c(C(=O)c2ccccc2)c(-c2cccc3ccccc23)c1C(=O)NCc1ccc(F)c(F)c1	.	.	.	.	-8%	.
COc1cc(C=C2CCCC(=Cc3ccc(OCC4CO4)c(OC)c3)C2=O)ccc1OCC1CO1 (stereo unspecified)	5.8µM*	16µM*	-105*	?	-30%	3.7µM*
COc1ccc(C(=O)N/C(=C/c2ccccc2F)C(=O)NCCN2CCOCC2)cc1OC	-14%	-8%	-14	-2%	5%	33%
SMILES	DT40 TDP1 CPT	HT1080NT lethal	IL1B secr inh	HT1080 IDH1KD tx	ALOX12 inh	DT40 TDP1 no CPT
Cc1ccc(N2C(=O)c3cccc4c(N)ccc(c34)C2=O)c2cccnc12	0.0082µM*	0.021µM*	150	0.0073µM*	-12%	0.021µM*
CN(C)c1ccccc1C(=O)N1CCCC(C(=O)c2ccc3ccccc3c2)C1 (stereo unspecified)	?	-23%	-8	-28%	0%	23µM*
CCC(CC)NC(=O)CCC1CCN(C(=O)c2ccc(C)cc2)CC1	.	.	.	.	46%	.
Cc1ccc(C(=O)NC(=S)Nc2ccccc2N2CCCC2)cc1[N+](=O)[O-]	16µM*	-18%	-19	-25%	?	18µM*
Nc1nc2ccccc2cc1C(=O)NCc1cccs1	9.2µM*	-11%	48	-26%	5%	7.3µM*
CCOc1ccc(NC(=O)c2nc(SCc3ccccc3F)ncc2Cl)cc1	-9%	.	.	.	.	-23%
CCCCN1C(=O)CC[C@H]2CN(C(=O)Cc3cnccn3)CC[C@H]21	.	.	.	.	26%	.
Cc1ccc(S(=O)(=O)N2CCN(C(=O)C3COc4ccccc4O3)CC2)cc1C (stereo unspecified)	-24%	-2%	-9	0%	?	-25%
COc1ccccc1Nc1nc(C)cs1	-8%	12%	10	8%	?	2%
COc1ccccc1N1CCN(S(=O)(=O)c2ccc(F)c(C(=O)Nc3ccc(C)c(F)c3)c2)CC1	16µM*	.	.	.	-22%	?
C=CCNC(=O)N[C@H]1CCN(C(=O)CC(C)(C)C)[C@@H]1C(=O)N[C@@H](C(=O)OC)C(C)C	.	.	.	.	58%[176 µM]	.
O=C(NCCc1c[nH]c2ccccc12)OCc1cn(Cc2cccc(F)c2)nn1	.	.	.	.	-3%	.
CC(C)OCCCNC(=O)c1ccc(CSc2nc3cccnc3n2Cc2ccccc2)cc1	?	.	.	.	-2%	23µM*
COc1cccc2c1C(=O)c1c(O)c3c(c(O)c1C2=O)CC(O)(C(C)=O)CC3OC1CC(N(C)C)C(O)C(C)O1 (stereo unspecified)	0.052µM*	?	-101*	0.73µM*	5%	0.082µM*
Cn1cccc1/C=N/n1c(-c2ccc(C(C)(C)C)cc2)n[nH]c1=S	8.2µM*	?	45	-8%[9.24 µM]	25µM*	8.2µM*
CCOC(=O)c1cc(CC)sc1NC(=O)c1cc([N+](=O)[O-])ccc1N1CCOCC1	3.7µM*	?	72	?	0%	1.3µM*
CN(Cc1cccc(F)c1)C(=O)CCc1ncc(-c2c(F)cccc2F)o1	.	.	.	.	10%	.
